Source: PubChem (Johns Hopkins Ion Channel Center)
Only some compounds are listed: those with a hit (about 1.6% of all), similar ones and a draw of the others.
KCNQ2 block – rat KCNQ2 potassium channel inhibitors, primary screen, cell-based, CHO-K1, FluxOR thallium flux, B-score; Potassium voltage-gated channel subfamily KQT member 2 (Rattus norvegicus), O88943; 1.1% of 310,000 active; B-score at 10 µM; 20 min; active compounds read low;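 active = fluorescence ratio B-score at most minus 3 library SDs, with starting brightness B-score within 2 library SDs, cut at about -5.5 in these data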
KCNQ2 enhance – potentiators of rat KCNQ2 potassium channel. B-score at 10 µM. Potassium voltage-gated channel subfamily KQT member 2 (Rattus norvegicus), O88943. CHO-K1 KCNQ2, FluxOR thallium flux fluorescence; active compounds read high. 0.54% of 310,000 active;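 active = fluorescence ratio B-score at least 3 SD of library B-scores, with initial fluorescence B-score within 3 of them, cut at about 5.3 in these data; same plate scores as AID 2156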;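 also: B-score of peak minus minimum over baseline fluorescence ratio after K+ and Tl+ stimulus; positive B-score means potentiation of KCNQ2 with more thallium influx and brighter signal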
Kir21 conf inh – mouse Kir2.1 channel blockers, retest, confirmation, cell-based, FluxOR thallium flux, duplicate | shares compounds with KCNQ2 enhance | Kir2.1-expressing cells, FluxOR thallium flux fluorescence; active compounds read low | Tl flux remaining, % of negative control (active compounds read low), % at 10 µM | 41% of 2,300 active | AID 2032, 2009;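 active = Primary-screen hit whose thallium flux fell at least 3 control SD below untreated wells in both duplicates, with normal baseline fluorescence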;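 also: 0% = blank wells without stimulus and 100% = stimulated no-compound controls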
HEK293 Tl flux – alters thallium flux in parental HEK293 cells, Kir2.1 counter-screen; shares compounds with KCNQ2 enhance; FluxOR thallium flux fluorescence; 0% = unstimulated blank wells; FluxOR signal as % of negative control (100 = no effect), % at 10 µM; 19% of 2,300 active;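 active = dye signal at least 3 control SD above or below untreated wells in both duplicates, raw fluorescence within 3, either direction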;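 also: percent is based on the flux ratio of peak minus minimum fluorescence over baseline F0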
CHO-K1 Tl ctr – nonspecific thallium flux increase in parental CHO-K1, confirmation, counter-screen for KCNQ2 potentiator project, cell-based, FluxOR thallium flux, duplicate | shares compounds with KCNQ2 enhance | parental CHO-K1 cells, FluxOR thallium flux fluorescence; zero = vehicle mean+3SD, 100% = vehicle-minus-blank window | activity increase over 3SD of controls, % at 10 µM | 43% of 1,200 active | AID 2282, 2010;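 active = signal rise of at least 3 SD above the untreated control mean, in both duplicate wells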;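 also: counter screen of KCNQ2 potentiator hits so any rise reflects channel-independent effects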
KCNQ1 pot spec – human KCNQ1 channel potentiation off-target, confirmation, selectivity assay for KCNQ2 potentiator project, cell-based, CHO, FluxOR thallium flux. shares compounds with KCNQ2 enhance. CHO KCNQ1 stable, FluxOR thallium flux fluorescence; beyond 3SD, as % of vehicle-control signal. activation over 3SD threshold, % at 10 µM. 28% of 1,200 active. AID 2283, 2010;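 active = fluorescence ratio rise of at least 3 SD of vehicle wells above their mean, in both replicate wells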;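 also: 0% = vehicle mean plus 3 SD and 100% = vehicle minus unstimulated blank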
KCNQ2 pot confirm – rat KCNQ2 channel potentiators, confirmation, cell-based, CHO, FluxOR thallium flux, duplicate; 68% of 1,200 active; shares compounds with KCNQ2 enhance; CHO-KCNQ2 cells, FluxOR thallium flux fluorescence; potentiation, less the hit threshold, % at 10 µM;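 active = fluorescence ratio rising 3 SD or more over the vehicle control mean in both replicates, plus primary screen hit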;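 also: peak minus minimum thallium fluorescence divided by baseline after K/Tl stimulus; 0% = vehicle mean plus 3 SD and 100% = vehicle minus unstimulated blank difference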
Kir2-1 sel – mouse Kir2.1 channel activation off-target, confirmation, selectivity assay for KCNQ2 potentiator project, cell-based, HEK293, FluxOR thallium flux; shares compounds with KCNQ2 enhance; HEK293 Kir2.1, FluxOR thallium flux fluorescence; activity over 3SD threshold, % at 10 µM; 2% of 1,200 active;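 active = fluorescence ratio rise of at least 3 SD above the vehicle-control mean, seen in both replicates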;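 also: 0% = vehicle mean plus 3 SD and 100% = vehicle minus no-stimulus blank window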
KCNQ2 W236L pot – potentiators of retigabine-insensitive KCNQ2 W236L, mechanism study for KCNQ2 potentiator project, cell-based, rat KCNQ2 W236L, CHO, automated patch clamp | automated patch clamp current | current increase over 3SD of negative controls (%), active compounds read high, % at 25 µM | 10% of 940 active | shares compounds with KCNQ2 enhance;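 active = current increase at least 3 SD of the untreated controls above them in both duplicate recordings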
Target sequence (O88943 whole entry W236L, looked up): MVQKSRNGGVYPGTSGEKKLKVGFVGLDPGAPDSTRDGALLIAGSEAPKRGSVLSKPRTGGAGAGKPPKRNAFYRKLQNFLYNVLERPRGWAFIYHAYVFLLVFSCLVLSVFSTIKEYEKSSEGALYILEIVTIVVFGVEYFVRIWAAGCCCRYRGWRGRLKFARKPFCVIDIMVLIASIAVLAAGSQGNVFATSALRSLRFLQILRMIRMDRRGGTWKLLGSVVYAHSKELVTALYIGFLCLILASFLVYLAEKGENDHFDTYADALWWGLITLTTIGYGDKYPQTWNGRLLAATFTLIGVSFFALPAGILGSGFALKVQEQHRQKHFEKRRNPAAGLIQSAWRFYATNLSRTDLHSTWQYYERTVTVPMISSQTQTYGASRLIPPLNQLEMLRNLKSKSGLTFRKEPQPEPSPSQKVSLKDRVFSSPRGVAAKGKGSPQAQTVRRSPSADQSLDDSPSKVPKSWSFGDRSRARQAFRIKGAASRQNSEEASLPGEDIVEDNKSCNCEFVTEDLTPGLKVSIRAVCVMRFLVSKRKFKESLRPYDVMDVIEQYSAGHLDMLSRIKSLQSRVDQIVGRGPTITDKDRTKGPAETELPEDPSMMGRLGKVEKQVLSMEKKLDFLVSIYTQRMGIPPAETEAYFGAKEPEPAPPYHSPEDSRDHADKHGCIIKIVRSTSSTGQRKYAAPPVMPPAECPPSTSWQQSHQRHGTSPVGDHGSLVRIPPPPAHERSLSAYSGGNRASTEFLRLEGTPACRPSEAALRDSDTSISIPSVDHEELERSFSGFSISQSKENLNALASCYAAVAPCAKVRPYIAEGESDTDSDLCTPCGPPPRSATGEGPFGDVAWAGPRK
Active calls of the source: *; i = inactive; · = no result shown.

SMILES	KCNQ2 block	KCNQ2 enhance	Kir21 conf inh	HEK293 Tl flux	others
COc1ccccc1OCCCc1c(C)n[nH]c1C	i	5.8*	i	i	CHO-K1 Tl ctr=42*;KCNQ1 pot spec=-8;KCNQ2 pot confirm=-6;Kir2-1 sel=-47;KCNQ2 W236L pot=i
Cn1c(C(=O)N2CCCCCC2)cc2c(=O)n(C)c3ccccc3c21	i	0.64	·	·
Nc1ncnc2c1nc(SCCO)n2Cc1ccccc1	i	1.1	·	·
CC[n+]1c(/C=C/c2ccc(N(C)C)cc2)ccc2ccccc21	-9.3*	-9.3	i	i
O=C(CNCC1CCCCC1)Nc1ccc(OC(F)(F)F)cc1	i	15*	i	i	CHO-K1 Tl ctr=0.6*;KCNQ1 pot spec=-17;KCNQ2 pot confirm=35*;Kir2-1 sel=-34;KCNQ2 W236L pot=i
CCCCc1nc(SCC(=O)N2CCOCC2)c2c(=O)n(C)c(=O)n(C)c2n1	i	5.4*	i	i	CHO-K1 Tl ctr=-4;KCNQ1 pot spec=57*;KCNQ2 pot confirm=9.8*;Kir2-1 sel=-28;KCNQ2 W236L pot=i
O=C(CNc1ccc(Br)cc1)NNC1=NCCC1	i	·	·	·
COc1cccc(NC(=S)N2CCC(NC(=O)c3ccco3)CC2)c1	i	0.03	·	·
CCC1CCCCN1CCCNC(=O)c1ccc2c(c1)N(Cc1c(F)cccc1Cl)C(=O)CS2 (centres undefined)	i	·	·	·
CC/C(=N\NS(=O)(=O)c1ccc(C)cc1)c1ccco1	i	·	·	·
Cc1nc2cc(Cl)ccc2c(=O)n1Cc1ccncc1	i	0.56	·	·
CC(C)(C)n1nnnc1C(c1cccc(C#N)c1)N1CCC(Cc2ccccc2)CC1 (centres undefined)	i	0.94	·	·
CC(C)(C)CC(=O)Nc1ccc(Nc2ccccc2)cc1	i	6.3*	i	i	CHO-K1 Tl ctr=133*;KCNQ1 pot spec=-21;KCNQ2 pot confirm=16*;Kir2-1 sel=-40;KCNQ2 W236L pot=i
CC(CCN1C(Nc2ccccc2)=NC[C@@H]1Cc1ccccc1)c1ccccc1 (some centres undefined)	i	·	46%*	128%*
CCc1ccc(NC(=O)c2nc(S(=O)(=O)Cc3ccccc3)ncc2Cl)cc1	i	0.71	·	·
Cc1ccccc1NC(=O)c1ccc2nc(N3CCOCC3)sc2c1	i	·	·	·
CCOc1cc(O)c(-c2[nH]ncc2-c2nc(C)cs2)cc1CC	i	1.6	·	·
CCCc1ccc(OCC(=O)NNC(=O)c2cccnc2)cc1	i	·	·	·
CCc1ccc(N2CC(C)Cn3c2nc2c3c(=O)[nH]c(=O)n2C)cc1 (centres undefined)	i	0.7	·	·
C/C(=N\NC(=O)c1cc(-c2ccc(C)s2)[nH]n1)c1ccncc1	i	0.66	·	·
OCC1(Cc2ccccc2)CCCN(Cc2ccn[nH]2)C1 (centres undefined)	i	·	·	·
Fc1ccc(CN2CCCN(Cc3nc(-c4ccc5c(c4)OCO5)no3)CC2)cc1	i	·	44%*	i
O=S(=O)(NCc1csc(-c2cccs2)n1)c1ccc(Cl)cc1	i	·	42%*	i
C[C@H](NC(=O)N1CCn2c1nc1ccccc12)C(=O)NCc1ccc2c(c1)OCO2	i	·	·	·
O=C1C(Oc2ccccc2)C(c2cccs2)N1Cc1ccc2c(c1)OCO2 (centres undefined)	i	0.4	·	·
SMILES	KCNQ2 block	KCNQ2 enhance	Kir21 conf inh	HEK293 Tl flux	others
CC(C)CN(CC(C)C)CC(O)COc1ccc([N+](=O)[O-])cc1 (centres undefined)	i	·	·	·
Fc1ccc(-n2cc(-c3ccccc3)c3c(=S)nc[nH]c32)cc1	i	6.4*	i	182%*	CHO-K1 Tl ctr=-18;KCNQ1 pot spec=-17;KCNQ2 pot confirm=7.9*;Kir2-1 sel=-24;KCNQ2 W236L pot=i
O=C(NCCc1ccccc1)C1CCC(CNS(=O)(=O)c2ccc(F)cc2)CC1 (centres undefined)	i	0.22	·	·
CC1CCCCC1NC(=S)NC(=O)c1sc2ccccc2c1Cl (centres undefined)	i	0.2	·	·
CC(C)CCC(CCNCc1ccccn1)c1ccc(Cl)cc1 (centres undefined)	i	0.09	36%*	i
Cc1ccc(-c2oc3ccccc3c(=O)c2OCC(=O)O)cc1	i	·	·	·
COc1ccc2cc(CN(Cc3ccco3)Cc3nnnn3C3CCCCC3)c(=O)[nH]c2c1	i	2.5	·	·
CC(C)CC1NC(=S)N(Cc2ccccc2)C1=O (centres undefined)	i	·	·	·
COc1cc(NC(=O)c2ccc3c(c2)OCCO3)ccc1NC(=O)c1ccccc1Cl	i	·	·	·
CC1c2ccsc2CCN1S(=O)(=O)c1ccccc1 (centres undefined)	i	0.51	52%*	i
N#C/C(=C\c1cccc(Oc2ccccc2)c1)C(=O)N1CCOCC1	-6.4*	-6.4	36%*	i
O=C(NCc1ccc(Cl)cc1)C(=O)NCC1OCCN1C(=O)c1cccs1 (centres undefined)	i	0.29	·	·
Cc1c(C(=O)NCC2CCCO2)oc2c(Cl)cccc12 (centres undefined)	i	·	·	·
COc1cc(CCC(=O)Nc2c(C(=O)N3CCN(c4ccccc4)CC3)oc3ccccc23)on1	i	·	·	·
C/C=C/c1ccc(OCCCCN(C)Cc2ccccc2)c(OC)c1	i	·	22%*	i
CCOC(=O)c1cc2c(=O)n3ccccc3nc2n(Cc2ccco2)c1=NC(=O)c1ccccc1OCC	i	·	·	·
COc1cccc(CN2CCN(C(=O)c3cc(-c4ccccn4)nc4ccc(Cl)cc34)CC2)c1	i	·	·	·
CC(C)N(C)Cc1nnnn1CC(=O)NCCc1cccc(C(F)(F)F)c1	i	·	·	·
Cc1csc(N2CCCC2c2nc3cc(Cl)c(N4CCCCC4)cc3n2CCCO)n1 (centres undefined)	i	2.4	·	·
Cc1ccccc1NC1=C/C(=N\S(=O)(=O)c2ccc(C(=O)O)cc2)c2ccccc2C1=O	i	7.2*	i	i	CHO-K1 Tl ctr=-10;KCNQ1 pot spec=-14;KCNQ2 pot confirm=8.9*;Kir2-1 sel=-6;KCNQ2 W236L pot=16%*
